In general, AC50 refers to the midpoint of the concentration-response curve, whichever way the signal moves.

For 38 molecules, outcome and AC50 results are on record in PubChem BioAssay (EPA / NIEHS).

Activity calls are given as the source filed them. How the source made its calls: active means hit-call score of the fitted dose curve at least 0.9, where 1 is the maximum; inactive means score below 0.9.

Paired box protein Pax-6 (Homo sapiens), sequence (P26367 whole entry, looked up): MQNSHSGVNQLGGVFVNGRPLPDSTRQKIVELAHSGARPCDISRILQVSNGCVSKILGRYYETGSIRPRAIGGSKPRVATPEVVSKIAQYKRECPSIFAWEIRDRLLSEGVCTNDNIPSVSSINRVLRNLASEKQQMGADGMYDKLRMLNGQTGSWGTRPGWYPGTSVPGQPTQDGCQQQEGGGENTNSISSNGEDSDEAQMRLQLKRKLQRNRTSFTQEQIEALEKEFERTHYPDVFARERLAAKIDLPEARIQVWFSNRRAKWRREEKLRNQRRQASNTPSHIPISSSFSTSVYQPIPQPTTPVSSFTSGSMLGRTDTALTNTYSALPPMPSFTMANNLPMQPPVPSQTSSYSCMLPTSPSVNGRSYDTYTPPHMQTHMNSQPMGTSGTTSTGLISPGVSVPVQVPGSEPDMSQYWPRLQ

Test system in one experiment: not listed separately
In words: ATG_PBREM_CIS: Attagene CIS-FACTORIAL HepG2 Assay for human Phenobarbital-responsive Enhancer Module (PBREM) (AID 2282955). The note with it: HepG2 PBREM cis-reporter, Attagene multiplexed transcription; actives raise or lower the signal. The gist of the method:
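HepG2, transient MRTU transfection, 24 h dosing; RNA → oligo(dT) RT → PCR → 6-FAM extension → HpaI → CE. Bidirectional fit vs DMSO.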
Turning to `CCCC(O)C(O)CO` (configuration not stated), the result was inactive.

With `COCCc1ccc(OCC(O)CNC(C)C)cc1` (configuration not stated), the outcome was inactive.

On to `NCCNc1cccc2ccccc12`, for which the result was inactive.

As to `C=C(C#N)C(=O)OCC`, the result was inactive.

On to `Cc1c(OCC(F)(F)F)ccnc1CS(=O)c1nc2ccccc2[nH]1` (configuration not stated), for which the outcome was inactive.

Turning to `Nc1ccc(NCCO)c([N+](=O)[O-])c1`, the outcome was inactive.

With `Oc1ccc2cc(SSc3ccc4cc(O)ccc4c3)ccc2c1`, the outcome was inactive.

In the case of `CC1=CC[C@@]23C[C@@H]1C(C)(C)[C@@H]2CC[C@H]3C`, the outcome was inactive.

In the case of `C=C(C)CNCC`, the result was inactive.

With `CC(=O)NCCO`, the result was inactive.

Take `CC(C)(N=C=O)c1cccc(C(C)(C)N=C=O)c1`: the outcome was inactive.

As for `COC(=O)c1ccc(C)cc1C1=NC(C)(C(C)C)C(=O)N1` (configuration not stated) (tested in a mixture with another compound), the result was inactive.

Take `CN1C(=O)c2ccccc2C1=O`: the result was inactive.

As for `CCCCCCCCCCCC(=O)OC[C@@H](O)[C@H]1OC[C@H](O)[C@H]1O`, the result was inactive.

With `CN(c1nccc(=O)[nH]1)C1CCN(c2nc3ccccc3n2Cc2ccc(F)cc2)CC1`, the outcome was inactive.

Take `CCCCCC(C)=O`: the result was inactive.

Regarding `CC(C=O)Cc1ccc(C(C)(C)C)cc1` (configuration not stated), the outcome was inactive.

For the molecule `CN1CCOCC1`, the outcome was inactive.

For `c1ccc(CN(Cc2ccccc2)Cc2ccccc2)cc1`, the outcome was inactive.

Take `CC/C=C\CC/C=C/CO`: the result was inactive.

With `CCCC(=O)c1ccccc1`, the result was inactive.

`CCCCCCC(=O)c1ccccc1`: the outcome was inactive.

Turning to `O=C1OC(=O)c2c(Cl)c(Cl)c(Cl)c(Cl)c21`, the outcome was inactive.

On to `CCCCSCCCC`, for which the outcome was inactive.

Take `C=CCOC(=O)CCCCCC`: the result was inactive.

`OC[C@H]1O[C@@H]2O[C@H]3[C@H](O)[C@@H](O)[C@@H](O[C@H]4[C@H](O)[C@@H](O)[C@@H](O[C@H]5[C@H](O)[C@@H](O)[C@@H](O[C@H]6[C@H](O)[C@@H](O)[C@@H](O[C@H]7[C@H](O)[C@@H](O)[C@@H](O[C@H]8[C@H](O)[C@@H](O)[C@@H](O[C@H]9[C@H](O)[C@@H](O)[C@@H](O[C@H]1[C@H](O)[C@H]2O)O[C@@H]9CO)O[C@@H]8CO)O[C@@H]7CO)O[C@@H]6CO)O[C@@H]5CO)O[C@@H]4CO)O[C@@H]3CO`: the result was inactive.

`CCO/C=C1\N=C(c2ccccc2)OC1=O`: the outcome was inactive.

`C#CC(C)N(C)C(=O)Nc1ccc(Cl)cc1` (configuration not stated): the outcome was inactive.

`FC(F)(F)COCC(F)(F)F`: the result was inactive.

Take `O=C(Nc1ccc2c(O)c(N=Nc3ccc(N=Nc4ccc(S(=O)(=O)O)cc4)cc3)c(S(=O)(=O)O)cc2c1)c1ccccc1`: the outcome was inactive.

On to `C=C(C)C(=O)OCCOCCOCCOC(=O)C(=C)C`, for which the result was inactive.

The next experiment addresses Paired box protein Pax-6 (Homo sapiens) (UniProt P26367). As to the kind of experiment: ATG_Pax6_CIS: Attagene CIS-FACTORIAL HepG2 Assay for human Paired Box 6 (PAX6) (AID 2282956). The note with it: HepG2 CIS-FACTORIAL PAX6 reporter transcription, RNA readout; actives raise or lower the signal. Put shortly: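 Read-out is reporter transcript level, measured by RT-PCR with fluorescent primer extension and capillary electrophoresis after 24 h dosing of transfected HepG2 cells. Activity in either direction fitted relative to DMSO control.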
On to `CCCC(O)C(O)CO` (configuration not stated), for which the call was inactive.

As for `COCCc1ccc(OCC(O)CNC(C)C)cc1` (configuration not stated), the molecule was called inactive.

Turning to `NCCNc1cccc2ccccc12`, the AC50 is 100 µM (active).

Consider `C=C(C#N)C(=O)OCC`, for which the outcome was inactive.

Consider `CC(C)=CCCC(C)CC(=O)O` (configuration not stated), for which the molecule was called inactive.

Regarding `Cc1c(OCC(F)(F)F)ccnc1CS(=O)c1nc2ccccc2[nH]1` (configuration not stated), the concentration at half-maximal activity (AC50) was 43.5 µM (active).

As to `Nc1ccc(NCCO)c([N+](=O)[O-])c1`, the outcome was inactive.

On to `CCOC(=O)c1ccc(N)cc1`, for which the outcome was inactive.

As to `Oc1ccc2cc(SSc3ccc4cc(O)ccc4c3)ccc2c1`, the AC50 was 27.1 µM (active).

In the case of `CC1=CC[C@@]23C[C@@H]1C(C)(C)[C@@H]2CC[C@H]3C`, the result was inactive.

As for `C=C(C)CNCC`, the outcome was inactive.

For `CC(=O)NCCO`, the molecule was classed as inactive.

As to `COC(=O)c1ccc(C)cc1C1=NC(C)(C(C)C)C(=O)N1` (configuration not stated) (tested in a mixture with another compound), the outcome was inactive.

On to `CN1C(=O)c2ccccc2C1=O`, for which the result was inactive.

As for `OCCCCC(O)CO` (configuration not stated), the call was inactive.

Take `CCCCCCCCCCCC(=O)OC[C@@H](O)[C@H]1OC[C@H](O)[C@H]1O`: the outcome was inactive.

`CN(c1nccc(=O)[nH]1)C1CCN(c2nc3ccccc3n2Cc2ccc(F)cc2)CC1`: the result was inactive.

`CCCCCC(C)=O`: the molecule was called inactive.

For the molecule `C[C@H](CCC(=O)NCC(=O)O)[C@H]1CC[C@H]2[C@@H]3[C@H](O)C[C@@H]4C[C@H](O)CC[C@]4(C)[C@H]3C[C@H](O)[C@]12C`, the result was inactive.

Take `CC(C=O)Cc1ccc(C(C)(C)C)cc1` (configuration not stated): the molecule was classed as inactive.

On to `CN1CCOCC1`, for which the molecule was classed as inactive.

On to `c1ccc(CN(Cc2ccccc2)Cc2ccccc2)cc1`, for which the outcome was inactive.

As to `CC/C=C\CC/C=C/CO`, the molecule was called inactive.

With `CCCC(=O)c1ccccc1`, the result was inactive.

As for `CCCCCCC(=O)c1ccccc1`, the call was inactive.

Consider `O=C1OC(=O)c2c(Cl)c(Cl)c(Cl)c(Cl)c21`, for which the call was inactive.

`C=C(CC(=O)O)C(=O)O`: the molecule was classed as inactive.

Regarding `C=CCOC(=O)CCCCCC`, the molecule was called inactive.

For the molecule `OC[C@H]1O[C@@H]2O[C@H]3[C@H](O)[C@@H](O)[C@@H](O[C@H]4[C@H](O)[C@@H](O)[C@@H](O[C@H]5[C@H](O)[C@@H](O)[C@@H](O[C@H]6[C@H](O)[C@@H](O)[C@@H](O[C@H]7[C@H](O)[C@@H](O)[C@@H](O[C@H]8[C@H](O)[C@@H](O)[C@@H](O[C@H]9[C@H](O)[C@@H](O)[C@@H](O[C@H]1[C@H](O)[C@H]2O)O[C@@H]9CO)O[C@@H]8CO)O[C@@H]7CO)O[C@@H]6CO)O[C@@H]5CO)O[C@@H]4CO)O[C@@H]3CO`, the molecule was called inactive.

In the case of `CCO/C=C1\N=C(c2ccccc2)OC1=O`, the result was inactive.

Consider `COc1ccc(CCO)cc1`, for which the call was inactive.

As to `C#CC(C)N(C)C(=O)Nc1ccc(Cl)cc1` (configuration not stated), the call was inactive.

Consider `FC(F)(F)COCC(F)(F)F`, for which the outcome was inactive.

In the case of `O=C(Nc1ccc2c(O)c(N=Nc3ccc(N=Nc4ccc(S(=O)(=O)O)cc4)cc3)c(S(=O)(=O)O)cc2c1)c1ccccc1`, the call was inactive.

On to `C=C(C)C(=O)OCCOCCOCCOC(=O)C(=C)C`, for which the result was inactive.

For the molecule `[Cl][Au]([Cl])[Cl]`, the result was inactive.
